Results reported in ChEMBL document CHEMBL1961873, “Compounds: GSK PKIS; Assays: Nanosyn kinase panel” (2012).

Experiments:
[1] = molecular target: Fibroblast growth factor receptor 4 (Homo sapiens) (UniProt P22455); settings: at 1 µM;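 note: reported figure is the averaged percent inhibition of FGFR4, from the GSK PKIS kinase screening panel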
[2] = molecular target: Tyrosine-protein kinase Fgr (Homo sapiens) (UniProt P09769); settings: at 0.1 µM
[3] = molecular target: Tyrosine-protein kinase Fgr (Homo sapiens) (UniProt P09769); settings: at 1 µM
[4] = molecular target: Vascular endothelial growth factor receptor 1 (Homo sapiens) (UniProt P17948); settings: at 0.1 µM
Vascular endothelial growth factor receptor 1 (Homo sapiens), sequence (P17948 whole entry): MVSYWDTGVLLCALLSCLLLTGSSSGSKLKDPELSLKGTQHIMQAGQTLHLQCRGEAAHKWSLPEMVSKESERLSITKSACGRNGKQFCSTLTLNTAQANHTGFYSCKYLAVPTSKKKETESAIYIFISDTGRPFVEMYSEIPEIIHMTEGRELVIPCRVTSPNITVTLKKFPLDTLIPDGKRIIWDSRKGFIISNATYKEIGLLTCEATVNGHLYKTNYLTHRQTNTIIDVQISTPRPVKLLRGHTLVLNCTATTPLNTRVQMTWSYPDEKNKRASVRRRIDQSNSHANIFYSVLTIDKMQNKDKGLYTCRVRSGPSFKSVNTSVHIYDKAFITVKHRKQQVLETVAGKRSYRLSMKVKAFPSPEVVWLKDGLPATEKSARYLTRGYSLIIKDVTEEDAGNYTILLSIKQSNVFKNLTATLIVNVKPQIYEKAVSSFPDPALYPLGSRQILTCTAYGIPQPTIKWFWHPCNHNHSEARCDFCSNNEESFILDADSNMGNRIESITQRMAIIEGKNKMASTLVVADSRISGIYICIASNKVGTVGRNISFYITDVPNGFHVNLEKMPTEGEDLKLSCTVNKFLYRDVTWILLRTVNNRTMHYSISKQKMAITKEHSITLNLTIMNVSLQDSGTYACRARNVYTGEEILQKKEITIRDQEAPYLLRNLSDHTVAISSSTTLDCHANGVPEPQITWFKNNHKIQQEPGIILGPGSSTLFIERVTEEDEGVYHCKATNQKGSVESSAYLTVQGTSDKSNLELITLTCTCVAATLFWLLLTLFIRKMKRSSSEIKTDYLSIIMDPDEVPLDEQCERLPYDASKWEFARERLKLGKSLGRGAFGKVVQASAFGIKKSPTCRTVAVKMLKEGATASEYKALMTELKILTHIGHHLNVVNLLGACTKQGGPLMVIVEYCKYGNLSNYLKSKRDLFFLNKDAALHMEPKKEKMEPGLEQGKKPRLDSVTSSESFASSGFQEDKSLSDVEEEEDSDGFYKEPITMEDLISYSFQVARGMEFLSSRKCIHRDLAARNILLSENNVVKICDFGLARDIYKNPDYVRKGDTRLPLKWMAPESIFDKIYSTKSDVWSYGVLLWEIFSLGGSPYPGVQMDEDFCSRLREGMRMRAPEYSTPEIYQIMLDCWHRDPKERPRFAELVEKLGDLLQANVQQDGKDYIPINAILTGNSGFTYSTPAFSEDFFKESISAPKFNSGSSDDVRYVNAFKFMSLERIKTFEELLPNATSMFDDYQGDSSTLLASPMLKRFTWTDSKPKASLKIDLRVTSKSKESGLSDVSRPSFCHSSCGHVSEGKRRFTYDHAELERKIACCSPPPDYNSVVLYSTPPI

[5] = molecular target: Vascular endothelial growth factor receptor 1 (Homo sapiens) (UniProt P17948); settings: at 1 µM
[6] = molecular target: Receptor-type tyrosine-protein kinase FLT3 (Homo sapiens) (UniProt P36888); settings: at 0.1 µM
[7] = molecular target: Receptor-type tyrosine-protein kinase FLT3 (Homo sapiens) (UniProt P36888); settings: at 1 µM
[8] = test system: T1, Receptor-type tyrosine-protein kinase FLT3 (Homo sapiens), P36888 [D835Y]; settings: at 0.1 µM
T1 sequence (whole entry): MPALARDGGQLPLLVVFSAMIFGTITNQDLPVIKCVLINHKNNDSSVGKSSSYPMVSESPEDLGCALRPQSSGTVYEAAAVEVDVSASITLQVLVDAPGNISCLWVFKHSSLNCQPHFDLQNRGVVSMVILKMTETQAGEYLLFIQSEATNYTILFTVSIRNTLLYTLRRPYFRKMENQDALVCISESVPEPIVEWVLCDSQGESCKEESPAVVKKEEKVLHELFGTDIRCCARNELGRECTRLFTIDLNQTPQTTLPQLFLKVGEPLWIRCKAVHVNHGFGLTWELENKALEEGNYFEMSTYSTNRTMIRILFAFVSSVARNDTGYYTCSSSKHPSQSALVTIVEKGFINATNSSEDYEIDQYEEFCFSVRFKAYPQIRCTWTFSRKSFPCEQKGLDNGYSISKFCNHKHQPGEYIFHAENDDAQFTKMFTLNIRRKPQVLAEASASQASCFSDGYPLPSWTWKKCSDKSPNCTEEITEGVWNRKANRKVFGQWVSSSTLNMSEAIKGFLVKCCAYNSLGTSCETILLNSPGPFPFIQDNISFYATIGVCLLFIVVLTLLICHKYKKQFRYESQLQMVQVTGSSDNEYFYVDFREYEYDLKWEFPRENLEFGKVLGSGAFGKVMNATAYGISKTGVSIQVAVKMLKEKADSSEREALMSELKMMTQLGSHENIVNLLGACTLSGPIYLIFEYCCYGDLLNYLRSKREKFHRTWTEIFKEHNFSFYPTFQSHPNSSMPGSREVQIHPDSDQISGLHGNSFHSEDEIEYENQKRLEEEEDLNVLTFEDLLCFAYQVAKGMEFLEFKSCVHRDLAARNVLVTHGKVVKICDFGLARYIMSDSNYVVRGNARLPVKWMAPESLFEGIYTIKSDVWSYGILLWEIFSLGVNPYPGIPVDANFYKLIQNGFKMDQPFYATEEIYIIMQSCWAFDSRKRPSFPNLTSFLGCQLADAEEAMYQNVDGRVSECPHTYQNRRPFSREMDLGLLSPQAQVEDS

[9] = molecular target: Non-receptor tyrosine-protein kinase TYK2 (Homo sapiens) (UniProt P29597); settings: at 1 µM;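 note: values are mean percent inhibition of TYK2 kinase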
Non-receptor tyrosine-protein kinase TYK2 (Homo sapiens), sequence (P29597 whole entry): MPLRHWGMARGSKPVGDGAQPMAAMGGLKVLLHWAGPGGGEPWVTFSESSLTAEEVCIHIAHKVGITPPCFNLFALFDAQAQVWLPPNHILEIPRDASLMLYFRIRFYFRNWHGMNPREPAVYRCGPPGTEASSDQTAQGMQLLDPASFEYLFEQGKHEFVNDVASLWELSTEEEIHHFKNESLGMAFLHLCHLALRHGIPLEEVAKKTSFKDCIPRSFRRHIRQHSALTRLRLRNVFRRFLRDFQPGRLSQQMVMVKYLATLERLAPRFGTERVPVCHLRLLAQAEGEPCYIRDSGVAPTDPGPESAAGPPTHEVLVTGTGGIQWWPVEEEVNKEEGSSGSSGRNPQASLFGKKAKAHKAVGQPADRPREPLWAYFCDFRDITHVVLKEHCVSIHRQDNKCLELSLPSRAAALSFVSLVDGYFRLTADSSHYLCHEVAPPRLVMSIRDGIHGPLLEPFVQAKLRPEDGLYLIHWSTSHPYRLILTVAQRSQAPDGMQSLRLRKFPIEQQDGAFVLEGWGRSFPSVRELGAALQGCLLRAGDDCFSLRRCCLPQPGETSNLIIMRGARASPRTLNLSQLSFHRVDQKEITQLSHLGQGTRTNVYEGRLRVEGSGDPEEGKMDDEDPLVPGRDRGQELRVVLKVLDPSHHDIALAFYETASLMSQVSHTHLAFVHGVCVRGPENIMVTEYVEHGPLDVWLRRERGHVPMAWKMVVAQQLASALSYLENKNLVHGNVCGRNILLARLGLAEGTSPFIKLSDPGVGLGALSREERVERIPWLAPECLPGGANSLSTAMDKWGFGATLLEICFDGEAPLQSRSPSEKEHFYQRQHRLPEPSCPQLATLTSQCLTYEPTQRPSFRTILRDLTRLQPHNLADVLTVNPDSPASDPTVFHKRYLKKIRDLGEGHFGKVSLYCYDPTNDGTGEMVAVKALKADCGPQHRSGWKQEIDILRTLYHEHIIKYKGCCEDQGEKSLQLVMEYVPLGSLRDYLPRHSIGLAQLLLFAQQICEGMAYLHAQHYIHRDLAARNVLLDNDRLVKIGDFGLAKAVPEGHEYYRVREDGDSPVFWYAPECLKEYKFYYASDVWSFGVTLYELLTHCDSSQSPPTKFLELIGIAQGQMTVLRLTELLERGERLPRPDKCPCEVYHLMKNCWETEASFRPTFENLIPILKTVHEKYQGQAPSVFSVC

[10] = molecular target: T2, Tyrosine-protein kinase receptor TYRO3 (Homo sapiens) (UniProt Q06418); settings: at 0.1 µM;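 note: reported percentages are averaged inhibition values of TYRO3 kinase activity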
T2 sequence (whole entry): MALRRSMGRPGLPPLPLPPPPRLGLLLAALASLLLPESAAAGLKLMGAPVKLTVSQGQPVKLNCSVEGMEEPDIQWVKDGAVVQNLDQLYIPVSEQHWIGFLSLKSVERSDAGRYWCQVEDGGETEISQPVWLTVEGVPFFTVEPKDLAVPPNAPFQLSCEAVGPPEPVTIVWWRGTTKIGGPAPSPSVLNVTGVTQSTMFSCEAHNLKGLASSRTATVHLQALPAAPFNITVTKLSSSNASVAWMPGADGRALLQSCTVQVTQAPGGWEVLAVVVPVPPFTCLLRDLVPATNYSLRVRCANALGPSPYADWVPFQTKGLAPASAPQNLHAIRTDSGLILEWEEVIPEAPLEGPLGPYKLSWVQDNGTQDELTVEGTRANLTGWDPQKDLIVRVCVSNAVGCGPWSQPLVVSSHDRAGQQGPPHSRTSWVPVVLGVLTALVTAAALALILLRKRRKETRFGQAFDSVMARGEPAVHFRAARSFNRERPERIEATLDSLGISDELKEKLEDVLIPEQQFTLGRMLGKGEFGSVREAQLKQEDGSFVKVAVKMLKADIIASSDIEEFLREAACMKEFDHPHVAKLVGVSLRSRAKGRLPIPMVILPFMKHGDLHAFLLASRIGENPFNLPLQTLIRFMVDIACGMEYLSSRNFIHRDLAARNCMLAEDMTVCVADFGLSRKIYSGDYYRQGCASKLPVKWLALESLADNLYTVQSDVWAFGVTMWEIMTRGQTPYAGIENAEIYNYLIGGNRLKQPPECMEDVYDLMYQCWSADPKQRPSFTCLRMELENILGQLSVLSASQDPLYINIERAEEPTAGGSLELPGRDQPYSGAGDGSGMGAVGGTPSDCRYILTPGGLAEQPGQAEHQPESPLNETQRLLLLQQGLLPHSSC

Tyrosine-protein kinase Fgr (Homo sapiens), sequence (P09769 2-529 limits assumed): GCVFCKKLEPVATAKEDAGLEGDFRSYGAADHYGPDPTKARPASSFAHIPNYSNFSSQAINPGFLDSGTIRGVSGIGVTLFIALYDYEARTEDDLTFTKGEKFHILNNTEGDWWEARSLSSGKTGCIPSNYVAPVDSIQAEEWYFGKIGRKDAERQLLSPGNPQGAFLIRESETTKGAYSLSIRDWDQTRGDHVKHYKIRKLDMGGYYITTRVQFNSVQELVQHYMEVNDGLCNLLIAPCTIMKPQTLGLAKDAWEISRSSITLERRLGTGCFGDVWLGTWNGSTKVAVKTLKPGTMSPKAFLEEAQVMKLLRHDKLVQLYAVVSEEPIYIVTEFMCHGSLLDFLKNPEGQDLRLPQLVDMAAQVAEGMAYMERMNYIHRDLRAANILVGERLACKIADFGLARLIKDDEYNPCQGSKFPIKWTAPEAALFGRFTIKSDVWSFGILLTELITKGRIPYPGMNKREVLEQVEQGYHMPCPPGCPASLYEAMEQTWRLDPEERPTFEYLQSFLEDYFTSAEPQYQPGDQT
Fibroblast growth factor receptor 4 (Homo sapiens), sequence (P22455 22-802 limits assumed): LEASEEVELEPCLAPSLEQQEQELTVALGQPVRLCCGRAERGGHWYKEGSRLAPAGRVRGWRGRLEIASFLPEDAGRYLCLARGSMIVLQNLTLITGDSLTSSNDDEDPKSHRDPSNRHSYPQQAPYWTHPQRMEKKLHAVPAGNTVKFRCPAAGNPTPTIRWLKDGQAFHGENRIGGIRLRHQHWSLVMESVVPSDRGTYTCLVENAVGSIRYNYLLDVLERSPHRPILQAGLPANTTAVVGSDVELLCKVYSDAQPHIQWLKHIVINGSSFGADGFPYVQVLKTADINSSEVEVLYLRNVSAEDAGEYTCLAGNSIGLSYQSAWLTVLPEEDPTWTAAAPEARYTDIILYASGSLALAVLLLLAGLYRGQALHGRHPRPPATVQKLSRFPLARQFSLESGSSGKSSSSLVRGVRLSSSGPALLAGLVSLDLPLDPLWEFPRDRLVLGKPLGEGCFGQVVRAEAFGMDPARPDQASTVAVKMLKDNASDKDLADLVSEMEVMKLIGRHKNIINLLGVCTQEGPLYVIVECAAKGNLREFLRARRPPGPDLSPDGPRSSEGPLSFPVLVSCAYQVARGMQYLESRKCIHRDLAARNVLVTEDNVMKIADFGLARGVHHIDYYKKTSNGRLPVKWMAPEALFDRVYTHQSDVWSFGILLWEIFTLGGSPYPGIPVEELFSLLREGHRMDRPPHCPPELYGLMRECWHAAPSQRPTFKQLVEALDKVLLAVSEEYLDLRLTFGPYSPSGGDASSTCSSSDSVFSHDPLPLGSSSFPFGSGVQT

SMILES | inhibition [1] [%] | inhibition [2] [%] | inhibition [3] [%] | inhibition [4] [%] | inhibition [5] [%] | inhibition [6] [%] | inhibition [7] [%] | inhibition [8] [%] | inhibition [9] [%] | inhibition [10] [%]
NS(=O)(=O)c1ccc(-c2cc3ccncc3cc2OCc2ccccc2)cc1 | 4.68 | 5.99 | 4.64 | 0.22 | 2.57 | 2.19 | 2.5 | -4.03 | -0.94 | 3.82
COc1cccc(-n2ncc3c(N/N=C/c4ccc(C)cc4)ncnc32)c1 | 1.93 | 3.81 | 18.9 | -0.93 | 0.15 | 0.84 | 5.84 | 2.71 | -1.47 | 1.83
NS(=O)(=O)c1cccc(-c2cc3ccncc3cc2OCc2ccccc2)c1 | 3.21 | 1.58 | 7.39 | 1.89 | 3.8 | 4.34 | 2.96 | 1.09 | -5.35 | 2.68
NS(=O)(=O)c1ccc(N/N=C2\C(=O)Nc3ccc(Cl)cc32)cc1 | 0.91 | 4.13 | 7.63 | 2.91 | 8.28 | 16.4 | 66.7 | -0.18 | 0.36 | 3.25
CC(C)c1ccc(Nc2nccc(-c3cnn4ncccc34)n2)cc1 | 3.28 | 3.66 | 7.87 | 3.33 | 10.9 | 16.1 | 61.1 | 1.27 | -0.13 | 2.38
Cc1ccc2c(-c3ccnc(Nc4cccc(C(F)(F)F)c4)n3)c(-c3ccccc3)nn2n1 | 0.17 | 36.8 | 71 | 2.37 | 21.2 | 1.89 | 10.2 | 3.67 | -1.51 | 2.7
COc1cc2ncnc(Nc3ccc(C)c(O)c3)c2cc1OC | 4.07 | 15.3 | 46.2 | 74.6 | 93.2 | 0.71 | 3.03 | -2.6 | -3.35 | 6.68
CCCN1CCCC(c2ccc(Nc3nc(Nc4cc(F)ccc4C(N)=O)c4cc[nH]c4n3)c(OC)c2)C1 (stereo not given) | 12.2 | 4.94 | 7.28 | 2.54 | 0.66 | 3.86 | 13.1 | 5.98 | -3.62 | 4.74
O=C(Nc1ccc(Oc2ccc3[nH]c(NC(=O)c4ccco4)nc3c2)cc1)Nc1cc(C(F)(F)F)ccc1F | -2.3 | 1.62 | 9.51 | 23.6 | 78.8 | 15 | 70.7 | 1.75 | -3.76 | 5.34
C[C@@H](Oc1cc(-n2cnc3ccc(OCC4CCN(C)CC4)cc32)sc1C(N)=O)c1ccccc1C(F)(F)F | -0.61 | 2.16 | 13.4 | -0.83 | -0.16 | 1.99 | 11 | 3.19 | 3.05 | -0.92
COc1cc2ncn(-c3cc(OCc4ccccc4S(C)(=O)=O)c(C#N)s3)c2cc1OC | 1.47 | 15.2 | 59.6 | 3.31 | 15.7 | 3.03 | 11.6 | 5.25 | 1.09 | 4.94
NC(=O)c1cccc(Nc2nccc(Nc3cccc(F)c3)n2)c1 | 1.79 | 5.52 | 30 | 1.29 | 16.4 | 3.08 | 16.5 | 1.55 | 32.4 | 10.5
COC(=O)c1ccc2c(c1)C(=Cc1cc(Br)c(O)c(Br)c1)C(=O)N2 | 3.36 | 0.15 | 9.32 | 2.43 | 2.64 | 5.48 | 7.6 | -0.04 | 51.5 | 2.46
C[C@@H](Oc1cc(-n2cnc3ccc(OC[C@@H](O)CO)cc32)sc1C(N)=O)c1ccccc1Cl | 0.23 | 0.03 | 4.04 | -1.57 | -1.26 | 0.49 | 5.21 | -3.1 | 2.03 | -0.16
CS(=O)(=O)CCNCc1nc(-c2ccc3ncnc(Nc4ccc(OCc5cccc(C(F)(F)F)c5)cc4)c3c2)cs1 | 0.59 | 2.47 | 4.41 | -0.29 | -0.5 | 7.87 | 32.1 | 2.62 | -0.77 | 0.47
COC(=O)Nc1nc2cc(Oc3ccc(NC(=O)Nc4cccc(Br)c4)cc3)ccc2[nH]1 | 2.05 | 4.68 | 2.98 | 33 | 53.7 | 32.8 | 56.7 | -2.2 | 0.6 | 6.92
COc1cc2ncnc(Nc3ccc4c(cnn4Cc4ccccc4)c3)c2cc1OC | -0.35 | 18.4 | 44.2 | 0.61 | 3.06 | 4.33 | 5.83 | -2.99 | -3.38 | 1.85
COc1ccc2ncnc(Nc3ccc(OCc4ccccc4)cc3)c2c1 | 2.59 | 3.7 | 15.4 | 0.14 | 1.06 | 0.29 | 2.85 | 1.85 | -1 | 1.22
Cc1ccc2c(-c3ccnc(Nc4ccc5c(c4)OCCO5)n3)c(-c3ccc(C(F)(F)F)cc3)nn2n1 | 2.08 | 4.97 | 18.4 | -1.27 | -0.4 | 2.13 | 0.3 | -5.65 | 0.31 | -0.13
NS(=O)(=O)c1cccc(Nc2cc(-c3ccc(F)cc3)n[nH]2)c1 | 2.4 | 6.05 | 14.4 | 2.62 | 15.9 | 16.3 | 67.1 | -2.62 | -1.33 | 4.42
